D3 antag: blocks the human D3 dopamine receptor. hit rate 2.5% among 360,000. max response, negative = inhibition, %. D3R cells, DiscoveRx beta-arrestin luminescence, antagonist mode; hits give low values. AID 652054; in the data active means max response below about -50%; inconclusive means no clear call, values can overlap the other calls
Target sequence (P35462 whole entry, looked up): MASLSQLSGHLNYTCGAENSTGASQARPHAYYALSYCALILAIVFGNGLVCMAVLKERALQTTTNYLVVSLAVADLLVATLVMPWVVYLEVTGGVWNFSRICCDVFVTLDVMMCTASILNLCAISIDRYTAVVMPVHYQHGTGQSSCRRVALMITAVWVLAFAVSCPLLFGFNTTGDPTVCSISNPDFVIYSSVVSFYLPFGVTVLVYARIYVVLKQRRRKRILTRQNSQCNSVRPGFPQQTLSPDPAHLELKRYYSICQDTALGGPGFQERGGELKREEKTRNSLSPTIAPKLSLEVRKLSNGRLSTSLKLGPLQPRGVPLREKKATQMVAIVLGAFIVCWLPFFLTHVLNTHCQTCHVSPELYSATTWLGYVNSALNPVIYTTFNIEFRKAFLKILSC
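Cells expressing the human receptor were seeded at 1500 cells/well, incubated overnight at 37 degrees C in 5% CO2, then exposed to library compounds with dopamine controls for 90 minutes at 37 degrees C before luminescent detection.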
D1 potentiator: potentiators of human D1 dopamine receptor; P21728; HEK293 TREx D1 cells, calcium flux, dopamine EC20 potentiation; potentiation, % at 10 µM; hit rate 0.036% among 360,000; AID 504651; in the data active means potentiation above about 30%
D1 agonist: agonists of human D1 dopamine receptor. P21728. HEK293 T-REx D1 cells, calcium flux, agonist mode. activation, % at 2 µM. hit rate 1% among 360,000; in the data active means activation above about 30%
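Agonism was scored from calcium flux recorded over 180 s (1 read/s) after pintool compound addition, following a 10-cycle baseline. Cells were inducible force-coupled HEK293 TREx D1, plated overnight at 30 C and loaded with no-wash calcium dye.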
D1 antag: human D1 dopamine receptor antagonism. activity change, negative = inhibition, % at 10 µM. hit rate 3.2% among 360,000. HEK293 TREx D1 cells, calcium flux, dopamine EC80; hits give low values. P21728; in the data active means activity change below about -30%
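Inducible Hek293 Trex D1 cells (tetracycline, overnight, 30 C). Calcium dye 30–90 min RT. Antagonist mode: EC80 dopamine added after 180 s compound read.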
D3 ag: agonists of human D3 dopamine receptor. AID 652048. max activation, %. P35462. D3R DiscoveRx beta-arrestin cells, luminescence, 90 min. hit rate 0.58% among 410,000; in the data active means max activation above about 30%
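Agonist mode: compounds and dopamine controls were applied to plated cells for 90 min at 37 degrees C after an overnight attachment at 1500 cells/well. Luminescent read-out followed 30 - 60 minutes at room temperature with DiscoveRx detection reagent.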
A number is an active result. Most compounds without a hit are left out; they make up all but 6.1% or so of the library.

How did NS(=O)(=O)c1ccc(CCNC(=O)CNCCc2ccc(C(F)(F)F)cc2)cc1 do in these assays?
D3 antag: inactive; D1 potentiator: inactive; D1 agonist: inactive; D1 antag: inactive; D3 ag: inactive

What do the screens show for `CCOC(=O)CC1C(=O)NCCN1c1nc2ccc(C)cn2c(=O)c1/C=C1\SC(=S)N(C(C)CC)C1=O` (centres undefined)?
D1 potentiator: 34; D1 agonist: 584; D1 antag: -47

How did Cc1cc(C)c(NC(=O)Cn2c([N+](=O)[O-])cnc2C)c(C)c1 do in these assays?
D3 antag: inactive; D1 potentiator: inactive; D1 agonist: inactive; D1 antag: -45.5; D3 ag: inactive

How did COc1ccc(N(C)C(=O)c2cc3c(Cl)nc4ccccc4c3s2)cc1 do in these assays?
D3 antag: inactive; D1 potentiator: inactive; D1 agonist: inactive; D1 antag: inactive; D3 ag: 66.1

What do the screens show for `COc1ccc(CN2CCN(c3cc(C)nc4c5c(C)cc(C)nc5nn34)CC2)cc1F`?
D3 antag: inactive; D1 potentiator: inactive; D1 agonist: inactive; D1 antag: -38.3; D3 ag: inactive

How did O=C(O)C1=C[C@@H](c2ccccc2)C[C@@H](OCc2ccc(CO)cc2)O1 do in these assays?
D3 antag: inactive; D1 potentiator: inactive; D1 agonist: inactive; D1 antag: inactive; D3 ag: inactive

Results for N#C/C(=C\c1sc(N2CCOCC2)nc1-c1ccccc1)C(=O)Nc1cccc2ccccc12 ?
D1 potentiator: inactive; D1 agonist: 40.1; D1 antag: inactive

Results for CCC(C)NCCOCCOc1cc(C)c(Cl)c(C)c1 (centres undefined) ?
D3 antag: inconclusive; D1 potentiator: inactive; D1 agonist: inactive; D1 antag: inactive; D3 ag: inactive

What do the screens show for `COc1ccc(NC(=O)c2cccc3c(=O)c4c([nH]c23)CCCC4)cc1`?
D1 potentiator: inactive; D1 agonist: inactive; D1 antag: -33; D3 ag: inactive

Results for Cc1ccc2cn[nH]c2c1NC(N)=S ?
D3 antag: inactive; D1 potentiator: inactive; D1 agonist: inactive; D1 antag: -35.5; D3 ag: inactive

How did CSc1nc(S(=O)(=O)c2ccc(C)cc2)c(Cl)s1 do in these assays?
D3 antag: inactive; D1 potentiator: inactive; D1 agonist: inactive; D1 antag: inactive; D3 ag: inactive

Results for COc1cc(O)oc1C=Nc1ccc(C(=O)O)cc1 ?
D3 antag: inactive; D1 potentiator: inactive; D1 agonist: inactive; D1 antag: -79; D3 ag: inactive

What do the screens show for `COc1ccccc1C(N)=S`?
D3 antag: inactive; D1 potentiator: inactive; D1 agonist: inactive; D1 antag: inactive; D3 ag: inactive

What do the screens show for `CCOc1ccc(-c2nnc3sc(COc4ccc(C)cc4)nn23)cc1`?
D3 antag: inactive; D1 potentiator: inactive; D1 agonist: inactive; D1 antag: inactive; D3 ag: inactive

What do the screens show for `Cc1ccc(C(=O)c2coc3ccc(O)c(Cl)c23)cc1`?
D3 antag: inactive; D1 potentiator: inactive; D1 agonist: inactive; D1 antag: inactive; D3 ag: inactive

What do the screens show for `NC(CSC1(c2ccc(Cl)cc2)c2ccccc2-c2ccccc21)C(=O)O` (centres undefined)?
D3 antag: inactive; D3 ag: inactive

What do the screens show for `Cc1noc(C)c1S(=O)(=O)NC(=O)C1(C)CCN1C(=O)c1ccc(C2CCCCC2)cc1` (centres undefined)?
D3 antag: inactive; D3 ag: inactive

What do the screens show for `Cc1cc2ncn(S(=O)(=O)N3CCCCC3)c2cc1C`?
D3 antag: inactive; D1 potentiator: inactive; D1 agonist: inactive; D1 antag: -32.7; D3 ag: inactive

Results for CCOc1ccc(C(=O)Nc2ccc(N3CCN(C)CC3)cc2)cc1 ?
D3 antag: inactive; D1 potentiator: inactive; D1 agonist: inactive; D1 antag: inactive; D3 ag: inactive

What do the screens show for `CCOC(=O)c1c(NC(=O)C(C)Sc2cn(CCNC(=O)c3ccc(OC)cc3)c3ccccc23)sc2c1CCC2` (centres undefined)?
D1 potentiator: inactive; D1 agonist: inactive; D1 antag: inactive; D3 ag: inactive

How did OCCN1CCN(CC/C=C2/c3ccccc3CSc3ccccc32)CC1 do in these assays?
D3 antag: -104.6; D3 ag: inactive
